From PubChem BioAssay (NCATS)
Records with an inconclusive call do not appear. A number with no mark means an inactive call. The source made the active and inactive calls. Calls follow the shape of the dose curve; as a rule, active = well fitted cell-killing curve with a large enough effect; inconclusive = small, poorly fitted or top-dose-only effect, or effect the other way; inactive = no such curve, though single readings can be large or run the other way.

assay: Quantitative High-Throughput drug screen in 47 multiple myeloma cell lines against the NCATS MIPE library collection: XG1_PLB cell viability assay (AID 1919866); conditions: CellTiter-Glo ATP, 48 h; series mostly up to 45.8 µM; viability: at the top concentration; also: nearly all actives have a fitted effect of over 35% in size
From the text: PI: Beverly A. Mock Ph.D.
Laboratory of Cancer Biology and Genetics,
Center for Cancer Research, National Cancer Institute,
National Institute of Health, Bethesda, Maryland
Drug resistance and disease progression are common in multiple myeloma (MM) patients, underscoring the need for new therapeutic combinations. […] We hypothesized that effective combinations would reduce MYC expression and enhance p16 activity. […] These preclinical data identify potentially useful drug combinations for evaluation in drug-resistant MM and reveal potential mechanisms of combined drug sensitivity.
Described herein is the primary MIPE qHTS used to cherrypick compounds. Validated compounds were then further tested for potential synergistic activiy.
[1] Peat TJ, Gaikwad SM, Dubois W, Gyabaah-Kessie N, Zhang S, Gorjifard S, Phyo Z, Andres M, Hughitt VK, Simpson RM, Miller MA, Girvin AT, Taylor A, Williams D, D'Antonio N, Zhang Y, Rajagopalan A, Flietner E, Wilson K, Zhang X, Shinn P, Klumpp-Thomas C, McKnight C, Itkin Z, Chen L, Kazandijian D, Zhang J, Michalowski AM, Simmons JK, Keats J, Thomas CJ, Mock BA. Drug combinations identified by high-throughput screening promote cell cycle transition and upregulate Smad pathways in myeloma. Cancer Lett. 2023 Aug 1;568:216284. doi: 10.1016/j.canlet.2023.216284. Epub 2023 Jun 24. PMID: 37356470; PMCID: PMC10408729.
SEQUENCE No. (e.g., 1, 2, 3, etc.); […] (e.g., Cells, Incubation, Reagent, etc.); VALUE and DESCRIPTION.
1; Cells; 5 uL; white, solid bottom 1536-well Greiner assay plate.
2; Compounds; 23 nL; Kalypsis pin tool (Wako USA) equipped with a 1536-well pin head to transfer to the assay plates.
3; Incubation; 48 hours; 37C incubation.
4; Reagent;5uL; CellTiter Glo (Promega).
5; Detector; 425V; Luminescence; Viewlux PerkinElmer.
NOTES (numbers refer to Sequence numbers above)
1. The cell-based screening methods employed in this study were like those previously published. Briefly, the corresponding myeloma cell lines were screened in 1,536-well plates with 500 cells, 5-uL per well for inhibition of cell viability (assessed by measuring ATP levels with CellTiterGlo).
2. NCATS MIPE 4.0 library of approved and investigational drugs were added using the Kalypsis pin tool. Wells treated with DMSO only for 100% viability and media only for 0% viability were used as controls.
3. The assay plates were covered and incubated for 48 hours in a 37C, 5% CO2 incubator with controlled humidity.
4. After 48 hours, CellTilter-GloTM luminescent substrate mix (Promega) reagent was added to the assay plate and plates we incubated for 5 min at room temperature.
5. Signal was measured as median relative luminescence units on a ViewLux (PerkinElmer) multiplate reader.
[1] Heske CM, Davis MI, Baumgart JT, Wilson K, Gormally MV, Chen L, Zhang X, Ceribelli M, Duveau DY, Guha R, Ferrer M, Arnaldez FI, Ji J, Tran HL, Zhang Y, Mendoza A, Helman LJ, Thomas CJ. Matrix Screen Identifies Synergistic Combination of PARP Inhibitors and Nicotinamide Phosphoribosyltransferase (NAMPT) Inhibitors in Ewing Sarcoma. Clin Cancer Res. 2017 Dec 1;23(23):7301-7311. doi: 10.1158/1078-0432.CCR-17-1121. Epub 2017 Sep 12. PMID: 28899971; PMCID: PMC6636827.
Potency is read from the fitted curve at half-maximal effect.

Row | SMILES | viability | Potency
1 | CCOC(=O)c1cncn1[C@H](C)c1ccccc1 | 103% | 
2 | O=S(=O)(CC1CS1)c1ccc(Oc2ccccc2)cc1 (stereo not given) |  | 14.8 µM (active)
3 | O=C(N[C@H]1CN2CCC1CC2)c1ccc(Cl)cc1 |  | 6.62 µM (active)
4 | CCOC(=O)Nc1ccc(NCc2ccc(F)cc2)cc1N |  | 13.2 µM (active)
5 | COc1ccc(N(C(=O)Oc2c(C)cccc2C)c2ccnc(Nc3ccc(N4CCN(C)CC4)cc3)n2)c(OC)c1 |  | 0.296 µM (active)
6 | CCCCCC[C@H]1C(=O)O[C@H](C)[C@H](NC(=O)c2cccc(NC=O)c2O)C(=O)O[C@@H](C)[C@@H]1OC(=O)CC(C)C |  | 0.0235 µM (active)
7 | CN(C)[C@@H]1C(=O)C(C(N)=O)=C(O)[C@@]2(O)C(=O)C3=C(O)c4c(O)cccc4[C@@](C)(O)[C@H]3[C@H](O)[C@@H]12 |  | 16.6 µM (active)
8 | CC1=C(O)C(=O)C=C2C1=CC=C1[C@@]2(C)CC[C@@]2(C)[C@@H]3C[C@](C)(C(=O)O)CC[C@]3(C)CC[C@]12C |  | 0.59 µM (active)
9 | COC[C@H]1OC(=O)c2coc3c2[C@@]1(C)C1=C(C3=O)[C@@H]2CC[C@H](O)[C@@]2(C)C[C@@H]1OC(C)=O |  | 2.09 µM (active)
10 | CC1(N2CCC(n3c([C@@H]4CCCNC4)nc4ccccc43)CC2)CCCCCCC1 |  | 18.7 µM (active)
11 | O=C(N[C@@H](COc1ccc2[nH]c(=O)[nH]c2c1)c1ccccc1)c1cccn(Cc2ccc(F)c(F)c2)c1=O |  | 5.26 µM (active)
12 | CCNC(=O)C[C@@H]1N=C(c2ccc(Cl)cc2)c2cc(OC)ccc2-n2c(C)nnc21 |  | 0.833 µM (active)
13 | C[C@]12Cc3cn[nH]c3C[C@@H]1CC[C@@H]1[C@H]2CC[C@@]2(C)[C@H]1CC[C@]2(C)O | 110% | 
14 | CCCN1CCO[C@@H]2c3cc(O)ccc3OC[C@@H]21 | 130% | 
15 | O=C(Oc1ccc([N+](=O)[O-])cc1)N1CCN(Cc2cccc(Oc3ccccc3)c2)CC1 |  | 20.9 µM (active)
16 | CC=C(C)C(=O)O[C@H]1C(C)=C2[C@@H]3OC(=O)[C@@](C)(O)[C@@]3(O)[C@@H](OC(=O)CCC)C[C@](C)(OC(C)=O)[C@@H]2[C@@H]1OC(=O)CCCCCCC |  | 0.0469 µM (active)
17 | CN1CCN(c2ccc([N+](=O)[O-])c3no[n+]([O-])c23)CC1 |  | 20.9 µM (active)
18 | COc1ccc2c(c1)[C@]13CCCCC1C(C2)N(C)CC3 (stereo not given in full) | 115% | 
19 | CC=C(C)C(=O)N[C@@H](c1ccccc1)[C@@H](O)C(=O)O[C@H]1C[C@@]2(O)[C@@H](OC(=O)c3ccccc3)[C@@H]3[C@]4(OC(C)=O)CO[C@@H]4C[C@H](O)[C@@]3(C)C(=O)[C@H](OC(C)=O)C(=C1C)C2(C)C | 41% | 
20 | CCN1C[C@]2(OC(=O)c3ccccc3NC(C)=O)CC[C@H](OC)[C@@]34[C@H]5CC6[C@@H](OC)C[C@](O)(C(C[C@@H]23)[C@@H]14)[C@@]5(O)[C@@H]6OC | 126% | 

Row | SMILES | viability | Potency
21 | CC(=O)O[C@@]12CO[C@H]1C[C@H](O)[C@@]1(C)C(=O)[C@H](O)C3=C(C)[C@@H](O)C[C@@](O)([C@@H](OC(=O)c4ccccc4)[C@@H]21)C3(C)C |  | 0.526 µM (active)
22 | CCOP(=O)(OCC)C(C)NC(=O)N(CCCl)N=O (stereo not given) | 118% | 
23 | CC(N[C@H]1C[C@H]1c1ccccc1)c1ccc2c(c1)OCCO2 (stereo not given in full) | 106% | 
24 | CC(C)[C@]12O[C@@H]1[C@@H]1O[C@]13[C@]1(O[C@H]1C[C@@H]1C4=C(CC[C@@]13C)C(=O)OC4)[C@H]2O | 3.41% | 
25 | CC(C)(O)C=CC(=O)[C@](C)(O)[C@H]1[C@H](O)C[C@]2(C)[C@@H]3CC=C4[C@@H](C=C(O)C(=O)C4(C)C)[C@]3(C)C(=O)C[C@@]12C |  | 0.0418 µM (active)
26 | O=[N+]([O-])c1ncc[nH]1 | 98.9% | 
27 | C=C[C@@H]1CN2CCC1C[C@@H]2[C@@H](O)c1ccnc2ccccc12 (stereo not given in full) |  | 23.5 µM (active)
28 | CN[C@@H]1Cc2cccc3[nH]c(=O)n(c23)C1 | 103% | 
29 | CC(O)=C(C#N)C(=O)Nc1cc(Br)ccc1Br | 118% | 
30 | C[C@]12CC[C@H](O)CC1=CC[C@H]1[C@H]3CCC(=O)[C@@]3(C)CC[C@@H]12 |  | 7.43 µM (active)
31 | COc1ccc2c(c[n+](C)c3c4cc5c(cc4ccc23)OCO5)c1OC |  | 2.64 µM (active)
32 | Cc1ccccc1-n1c(Cn2ncc3c(N)ncnc32)nc2cccc(C)c2c1=O |  | 0.296 µM (active)
33 | C[C@]12CCC(=O)C(O)=C1CC[C@@H]1[C@H]3CCC(=O)[C@@]3(C)CC[C@@H]12 | 99.5% | 
34 | COc1ccc(C(=O)c2c(C)n(CCN3CCOCC3)c3cc(I)ccc23)cc1 |  | 7.43 µM (active)
35 | C[C@@H]1CC[C@H]2[C@@H](C)C(=O)O[C@@H]3O[C@@]4(C)CC[C@H]1[C@]32OO4 |  | 5.9 µM (active)
36 | CSCC[C@@H](NC(=O)[C@@H](Cc1ccccc1)NC(=O)CNC(=O)CNC(=O)[C@@H](N)Cc1ccc(O)cc1)C(=O)O | 123% | 
37 | CC(C)[C@H]1C(=O)N[C@H](CO)Cc2c[nH]c3cccc(c23)N1C | 96.7% | 
38 | C=CCON=C(C[C@H]1O[C@@H]2O[C@]3(C)CC[C@@H]4[C@H](C)CC[C@@H]([C@H]1C)[C@@]24OO3)[C@H]1O[C@@H]2O[C@]3(C)CC[C@H]4[C@H](C)CC[C@@H]([C@@H]1C)[C@@]24OO3 |  | 0.418 µM (active)
39 | CC[C@@]1(O)C(=O)OCc2c1cc1n(c2=O)Cc2cc3ccccc3nc2-1 |  | 0.0332 µM (active)
40 | COc1cccc2c1[C@]13CCN(CC4CC4)[C@H](C2)[C@]1(OC)CCC(=O)C3 | 100% | 
